Test results: PubChem BioAssay AID1159580 (chemical genetic matrix, 2015)
Values joined by “and” are separate entries in the source; they are usually repeats but may differ in a detail not shown here. Identical values can stand only once. The campaign covered roughly 5,500 compounds. About 2,000 (36%) were called active. Roughly 18% stayed inconclusive and do not appear here. Cut-off read from the data, not from the text of the source: active = normalized growth mostly below about 0.91 (no sharp cut-off); inconclusive = no clear call, values can overlap the other calls; inactive = mostly above about 0.92. Some of the results follow.

Assay: chemical genetic growth profiling, strain panel (AID 1159580);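 note: tested at 20 µM; growth read once vehicle control cultures reached saturation at 30 °C; 1 = growth at the plate median or of vehicle wells; lower values mean less growth of the strain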
Details: S. cerevisiae deletion strains, growth OD

Measured: normalized growth

COc1ccc(C(Cl)=C(c2ccc(OC)cc2)c2ccc(OC)cc2)cc1
inactive: locus YAL021C, strain ccr4, hits give low values 1.04 | locus YAL026C, strain drs2, hits give low values 1.03 | locus YAL030W, strain snc1, hits give low values 1.03 | locus YBL061C, strain skt5, hits give low values 0.992 | locus YBR009C, strain hhf1, hits give low values 1.01 | locus YBR021W, strain FUR4, hits give low values 0.994 | locus YBR023C, strain chs3, hits give low values 0.993 | locus YBR171W, strain sec66, hits give low values 1.03 | locus YBR229C, strain ROT2, hits give low values 1.01 | locus YBR231C, strain swc5, hits give low values 1.03 | locus YBR279W, strain paf1, hits give low values 0.984 | locus YCL011C, strain gbp2, hits give low values 1.02 | locus YCL016C, strain dcc1, hits give low values 0.985 | locus YCL029C, strain bik1, hits give low values 1.01 | locus YCL061C, strain MRC1, hits give low values 1.03 | locus YCL069W, strain vba3, hits give low values 1.03 | locus YCR088W, strain abp1, hits give low values 1.02 | locus YDL005C, strain med2, hits give low values 1.03 | locus YDL035C, strain GPR1, hits give low values 0.989 | locus YDL040C, strain nat1, hits give low values 1.03 | locus YDL074C, strain BRE1, hits give low values 1.03 | locus YDL101C, strain DUN1, hits give low values 1.03 | locus YDL134C, strain PPH21, hits give low values 0.981 | locus YDL185W, strain tfp1, hits give low values 1.01 | locus YDL192W, strain arf1, hits give low values 1.02 | locus YDR001C, strain nth1, hits give low values 1.02 | locus YDR069C, strain doa4, hits give low values 0.993 | locus YDR101C, strain arx1, hits give low values 0.997 | locus YDR137W, strain rgp1, hits give low values 0.97 | locus YDR150W, strain NUM1, hits give low values 1.01 | locus YDR159W, strain sac3, hits give low values 1.01 | locus YDR162C, strain NBP2, hits give low values 1 | locus YDR195W, strain ref2 1.06 | locus YDR297W, strain sur2, hits give low values 1.02 | locus YDR318W, strain mcm21, hits give low values 1.01 | locus YDR334W, strain swr1, hits give low values 1.04 | locus YDR335W, strain msn5, hits give low values 1 | locus YDR388W, hits give low values 1.03 | locus YDR392W, strain spt3, hits give low values 1 | locus YDR502C, strain sam2, hits give low values 1.01 | locus YEL003W, strain gim4, hits give low values 1.03 | locus YEL037C, strain rad23, hits give low values 1.03 | locus YEL061C, strain CIN8 (second series), hits give low values 1.06 | locus YEL061C, strain CIN8, hits give low values 1.01 | locus YER015W, strain faa2, hits give low values 1.03 | locus YER016W, strain bim1, hits give low values 0.971 | locus YER110C, hits give low values 1.03 | locus YER111C, strain swi4, hits give low values 1.03 | locus YER155C, strain BEM2 (second series), hits give low values 1.03 | locus YER155C, strain BEM2, hits give low values 1.02 | locus YER167W, strain BCK2, hits give low values 1.01 | locus YFR010W, strain ubp6, hits give low values 1.02 | locus YGL078C, strain dbp3, hits give low values 1.01 | locus YGL086W, strain mad1, hits give low values 0.998 | locus YGL167C, strain pmr1, hits give low values 1.01 | locus YGL173C, strain kem1, hits give low values 1.03 | locus YGL227W, strain vid30, hits give low values 1.02 | locus YGL240W, strain doc1, hits give low values 1.05 | locus YGL248W, strain PDE1, hits give low values 1.03 | locus YGL253W, strain hxk2, hits give low values 0.999 | locus YGR135W, strain pre9, hits give low values 1.04 | locus YGR252W, strain gcn5, hits give low values 1.04 | locus YHR013C, strain ard1, hits give low values 1.04 | locus YHR027C, strain rpn1, hits give low values 0.989 | locus YHR030C, strain SLT2, hits give low values 1.01 and 0.939 | locus YHR079C, strain IRE1 (second series), hits give low values 1.02 | locus YHR079C, strain IRE1, hits give low values 0.963 | locus YHR094C, strain hxt1, hits give low values 1.03 | locus YHR129C, strain ARP1, hits give low values 1.02 | locus YHR142W, strain chs7, hits give low values 1.06 | locus YHR200W, strain rpn10, hits give low values 1.02 | locus YIL066C, strain RNR3, hits give low values 1 | locus YIL073C, strain SPO22, hits give low values 1.03 | locus YIL125W, strain kgd1, hits give low values 1.01 | locus YIR030C, strain dcg1, hits give low values 1.02 | locus YJL092W, strain hpr5, hits give low values 1.02 | locus YJL095W, strain BCK1 (second series), hits give low values 1.03 | locus YJL095W, strain BCK1, hits give low values 1.06 and 0.963 | locus YJL115W, strain asf1, hits give low values 1.02 | locus YJL129C, strain trk1, hits give low values 1.04 | locus YJL134W, strain LCB3, hits give low values 1.01 | locus YJL154C, strain vps35, hits give low values 1.03 | locus YJL164C, strain tpk1, hits give low values 1.01 | locus YJL166W, strain qcr8, hits give low values 1.04 | locus YJL168C, strain set2, hits give low values 1.03 | locus YJL187C, strain SWE1 (second series), hits give low values 1.04 | locus YJR043C, strain POL32, hits give low values 0.999 | locus YJR066W, strain TOR1, hits give low values 0.965 | locus YJR075W, strain HOC1, hits give low values 1.03
